In all, about 320,000 compounds went through this assay and about 22,000 (6.9%) were called active. About 27% were inconclusive and are not listed. What follows is part of a selection rich in actives, with near analogues and random picks from the rest. Values without a mark were called inactive. Calls follow the shape of the dose curve; as a rule, active = well fitted inhibition curve with a large enough effect; inconclusive = small, poorly fitted or top-dose-only effect, or another doubt; inactive = no such curve, though single readings can be large or run the other way.
Assay: Primary qHTS for delayed death inhibitors of the malarial parasite plastid, 96 hour incubation
Conditions: P. falciparum luciferase reporter growth; series mostly up to 28.7 µM; activity change, negative = inhibition: at the top concentration
From the text: The goal of this screen is to discover new antimalarial compounds that act by inhibiting the development of the apicoplast in the malarial parasite Plasmodium falciparum. The biochemical processes that make this organelle essential for erythrocytic stage parasites are not well understood. However, antibiotics such as azithromycin and tetracycline, which target the apicoplast translational machinery, have a potent antimalarial effect.
We have developed a cell-based assay that measures parasite growth based on the expression of an integrated copy of a firefly luciferase reporter. To detect small molecules that cause this "delayed death" phenotype, erythrocytes infected with the luciferase-expressing parasites were incubated with compounds for either one or two generations, corresponding to 48 and 96 hours, respectively. Compounds that inhibit parasite growth in the second generation, but not the first, should be enriched in antimalarials that target the apicoplast. Growth inhibition is detected by a decrease in luciferase activity.
Assay Provider: David Fidock and Eric Ekland, Columbia University
Keywords: NIH Roadmap, MLPCN, MLI, MLSMR, qHTS, NCGC, qHTS, malaria, luciferase, viability
Four microliters of infected erythrocytes (2% hematocrit, 0.05% parasitemia final concentration) in culture medium were dispensed and the plates incubated for 96 hours at 37 C in 5% CO2. Two microliters of luciferase detection reagent was added and luminescence was detected by a ViewLux (PerkinElmer) reader.
% is scaled to controls: 0 for no effect and ±100 for the full control effect; potency is read from the fitted curve at half-maximal effect.

Point of comparison: `COc1ccc(S(=O)(=O)N2CCOCC2)cc1NC(=O)Cc1c(F)cccc1Cl`, “activity change, negative = inhibition” value -12.3%. Against it:
- FC(F)(F)c1cccc(-c2nc(COc3ccc(Cl)cc3Cl)no2)c1 — higher, -2.32%
- Cc1cc(C)nc(NS(=O)(=O)c2ccc(N3C(=O)C4CCCCC4C3=O)cc2)n1 (stereo not drawn) — higher, 77.2%
- CCc1ccc(NC(=O)Cn2nnc(C(=O)NCc3ccc4c(c3)OCO4)c2N)cc1 — higher, 20.3%
- COc1ccc(S(=O)(=O)N2CCOCC2)cc1NC(=O)Cc1coc2cc(C)ccc12 — higher, -11.9%
- Cc1ccc(S(=O)(=O)N2CCN(C)CC2)cc1C(=O)NC1CCCCC1 — lower, -14.8%
- COc1ccc(S(=O)(=O)NC(C)C)cc1C(=O)NC1CCCCC1 — lower, -13.1%
- Cc1ccc(S(=O)(=O)N2CCOCC2)cc1NC(=O)CSc1nnc(N)s1 — higher, -4.94%
- COc1ccc(S(=O)(=O)N2CCOCC2)cc1NC(=O)COc1ccccc1 — higher, -0.938%
- NC(=O)COC(=O)c1ccc2c(c1)C(=O)N(Cc1ccco1)C2=O — higher, 18.5%
- Cc1cc(C)c(CN2CCN(C(=O)Cn3ccc(NC(=O)OCc4ccccc4)nc3=O)CC2)c(C)c1 — lower, -25.9%
- O=C(COC(=O)Cn1[nH]c(=O)c2ccccc2c1=O)Nc1ncc(Cl)cc1Cl — higher, 25.8%
- COc1ccc(C(=O)OCC(=O)c2ccc(Cl)s2)c(OC)c1OC — lower, -21.3%
- CCc1cccc(C)c1NC(=O)COC(=O)CNC(=O)c1cccs1 — higher, 34.6%
- CN(C)c1cccc(C(=O)N2CCC(n3nccc3NC(=O)C3CCOC3)CC2)c1 (stereo not drawn) — higher, 16.6%
- Cc1nnc2n1N=C(c1ccccc1)CS2 — higher, 22%
- CCN(CC)S(=O)(=O)c1ccc(Cl)c(C(=O)NCCN2CCOCC2)c1 — lower, -25.2%
- O=C(NC(=O)c1ccccc1)NC(=O)c1ccccc1 — lower, -27.2%
- O=C(NCC1CCCO1)/C(=C/c1ccc(Cl)cc1)NC(=O)c1ccccc1 (stereo not drawn) — lower, -28.1%
- COc1ccc(N2C(=O)C(CC(=O)Nc3ccccc3)N(Cc3ccc(OC)c(OC)c3)C2=O)cc1 (stereo not drawn) — higher, 10.9%
- CCOc1ccc(NC(=O)CC2C(=O)N(c3ccccc3)C(=O)N2CCOC)cc1 (stereo not drawn) — higher, 35.9%
- CCS(=O)(=O)c1ccc(-c2cccc(NC(=O)c3ccc(Br)o3)c2)nn1 — higher, 1.83%
- O=C(OCCN1C(=O)c2ccccc2C1=O)Oc1ccccc1 — higher, -2.14%
- O=C(NCCCn1ccnc1)c1ccccc1F — lower, -19.5%
- COc1ccc(-c2csc(Nc3ccccn3)n2)cc1 — higher, 9.84%
- CC1(C)C(C=C(Cl)Cl)C1C(=O)NC(O)C(=O)c1ccccc1 (stereo not drawn) — higher, 21.7%
- COc1ccc(N2CCN(C3CCCCC3NS(=O)(=O)c3ccccc3)CC2)cc1 (stereo not drawn) — higher, 19.5%
- O=C(NC1Cc2ccccc2C1)c1cc(COc2cccc(C(F)(F)F)c2)on1 — lower, -18.1%
- CC(C)CC(=O)Nc1nnc(S(=O)(=O)N(C)c2ccc(Cl)cc2)s1 — higher, 0%
- Cc1cc(C(=O)OCC(=O)N2c3ccccc3NC(=O)C2(C)C)c(C)n1-c1ccccc1 — higher, 0%
- CNS(=O)(=O)c1cccc(C(=O)OCC(=O)N2c3ccccc3NC(=O)C2(C)C)c1 — lower, -26.3%
- COc1cccc(-n2c(=S)sc3c(=O)n(-c4ccccc4C)c(SCC(=O)O)nc32)c1 — higher, 23.6%
- O=C(CN1CCCCCC1)Nc1ccc(Cl)cc1F — higher, 39.2%
- CN(C)C(=O)c1ccc(NC(=O)COC(=O)c2cc3c(s2)CCCCC3)cc1 — higher, -11.1%
- CC(CN1CCOCC1)c1ccccc1 (stereo not drawn) — higher, 25.6%
- Cc1cc(C)cc(NC(=S)NCCCN2CCOCC2)c1 — higher, 2.48%
- CCOC(=O)Nc1ccc2c(c1)N(C(=O)CCCl)c1ccccc1[S@]2=O — lower, -14.6%
- Cc1ccc(CCN2CC(C(=O)NCCc3ccccc3)CC2=O)cc1 (stereo not drawn) — higher, 68.2%
- CC(=O)Nc1c2c(nn1-c1cccc(C)c1)CSC2 — higher, 20.2%
- O=C(CCCN1C(=O)/C(=C\c2ccco2)SC1=S)Nc1cccc2ccccc12 — higher, 10.4%
- Cn1c(=O)[nH]c(=O)c2c1[nH]c(=S)n2Cc1ccccc1 — higher, 10.9%
- COc1ccc(C(=O)Oc2ccc(-c3nnco3)cc2)cc1S(=O)(=O)N1CCOCC1 — higher, 22.5%
- COc1ccc(C2=NOC(C(=O)NCc3ccco3)C2)cc1OC (stereo not drawn) — higher, -4.01%
- COc1ccccc1N1CCN(CC(=O)NC(=O)NCc2ccco2)CC1 — higher, 27.5%
- CCCCNC(=O)CN1C(=O)NC(Cc2ccccc2)(Cc2ccccc2)C1=O — higher, 7.91%
- CCOC(=O)c1c(NC(=O)c2cccs2)sc(C)c1C — higher, 50.7%
- CCOC(=O)c1c(NC(=S)NC(=O)/C=C/c2cccs2)sc(C)c1C — higher, 0%
- Cn1c(Nc2ccccc2)cc(=O)n(C)c1=O — higher, 11.9%
- CCn1cc(CN2CCC(C(=O)Nc3cccc(-c4cccc(Cl)c4)c3)CC2)c(C)n1 — higher, 11.7%
- COc1ccc(N2C(=O)CCC(C(=O)N(C)C3CCCCC3)C2c2ccc(OC)c(OC)c2)cc1 (stereo not drawn) — higher, -2.32%
- COC(=O)CN1C(=O)[C@H]2[C@@H](C3CC3)N3C(=O)CN(Cc4ccc(-c5ccccc5)cc4)C(=O)[C@@]3(Cc3ccccc3)[C@H]2C1=O — higher, 40.9%

In the case of `COc1ccc(S(=O)(=O)N2CCOCC2)cc1C(=O)NC1CCCCC1`, the Potency is reported as 4.65 µM (active).
In the case of `COc1ccc(S(=O)(=O)N2CCOCC2)cc1NC(=O)CSc1cc(C)ccc1C`, the Potency is reported as 7.38 µM (active).
For `CC(C)Oc1ccc(S(=O)(=O)N2CCOCC2)cc1NC(=O)C1CCCC1`, the Potency was 11.7 µM (active).
For `N#C/C(=C/c1ccc(Cl)cc1)NC(=O)c1ccccc1`, the Potency was 3.7 µM (active).
With `CCCOc1ccc(NC(=O)CC2C(=O)N(C)C(=S)N2Cc2ccc3c(c2)OCO3)cc1` (stereo not drawn) the Potency was 0.329 µM (active).
In the case of `COc1ccc(-c2sc3ccc(OC)cc3c2C#Cc2ccccn2)cc1`, the Potency is reported as 2.33 µM (active).
In the case of `CCNc1ccc(C(=O)OCC(=O)N2c3ccccc3NC(=O)C2(C)C)cc1[N+](=O)[O-]`, the Potency is reported as 9.28 µM (active).
With `CC(C)c1cc(CN2CCOCC2)cc(C(C)C)c1O` the Potency was 10.4 µM (active).
For `CCCN(CCC)c1nc2c(C)cccn2c(=O)c1/C=C1/SC(=S)N(Cc2ccco2)C1=O`, the Potency was 2.08 µM (active).
In the case of `COc1cc2c(cc1OC)C(C(=O)NCc1ccco1)C1c3ccccc3CCN1C2=O` (stereo not drawn), the Potency is reported as 3.29 µM (active).
In the case of `CCOC(=O)c1c(NC(=O)/C=C/c2ccco2)sc(C)c1C`, the Potency is reported as 2.33 µM (active).
With `CCN1C(=O)[C@@H]2[C@@H](c3ccc(-c4cccc(Cl)c4)cc3)N3CCC[C@@]3(C(=O)OC)[C@@H]2C1=O` the Potency was 8.28 µM (active).
In the case of `CCN1C(=O)[C@@H]2[C@@H](c3ccc(-c4ccc(OC)cc4)c(OC)c3)N3CCC[C@@]3(C(=O)OC)[C@@H]2C1=O`, the Potency is reported as 10.4 µM (active).
With `CCCCCCSc1ccc([C@@H]2[C@@H]3C(=O)N(CC)C(=O)[C@@H]3[C@]3(C(=O)OC)CCCCN23)cc1OC` the Potency was 6.57 µM (active).

Point of comparison: `Cc1ccc2[nH]c(=O)c(-c3nc4c(C)cccn4c3NCc3ccco3)cc2c1`, activity change, negative = inhibition 10.9% [at 5.75 µM]. Against it:
- COc1ccc(-c2cn3cccnc3n2)cc1 — lower, -27.3% [at 5.75 µM]
- COCCCN1C(=O)c2ccc(C(=O)Nc3ccc(OC)cc3OC)cc2C1=O — higher, 25.7% [at 5.75 µM]
